# Only some compounds are listed: those with a hit (about 3.1% of all), similar ones and a draw of the others.
# CF NFkB block = inhibitors of PAF-induced NF-kB signaling, primary screen, cell-based, GFP fluorescence, uHTS. KKLEB NF-kB-GFP reporter, GFP fluorescence overnight. inhibition, % at 5 µM. 360,000 tested, 0.86% active. AID 588850, 2011;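 active means at least 50% inhibition at 5 µM, scaled per plate between neutral and stimulator controls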;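 further: PAF is a Pseudomonas aeruginosa culture filtrate used as stimulus; plate controls were PAF-stimulated DMSO wells for no effect and unstimulated DMSO wells for full effect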
# PPC-1+TRAIL kill = compounds killing PPC-1 cancer cells with TRAIL present, primary screen, TRAIL potentiator project, ATPLite luminescence, uHTS | AID 1443, 2008 | cell killing (% activity), % at 4 µM or 5 µM | 220,000 tested, 0.41% active | PPC-1 cells + TRAIL, ATPLite viability luminescence;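 active means cell killing above 50% in the first pass at 4 µM, then a duplicate retest at 5 µM averaging 50% or more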;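 further: plate controls were cells with TRAIL plus DMSO for no effect and medium-only wells lacking cells for full effect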
# Peg3 prom inh = Peg3 promoter-driven luciferase inhibitors, primary screen, cell-based, HeLa, luciferase luminescence; HeLa PEG-Prom luciferase reporter, overnight; inhibition, % at 20 µM; 360,000 tested, 1.7% active;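 active means inhibition of at least 50% at 20 µM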
# KKLEB cytotox = cytotoxicity in KKLEB CF airway cells, primary screen, cytotoxicity control for CF NF-kB inhibitor project, cell-based, uHTS, fluorescence assay plates | AID 602141, 2011 | KKLEB CF airway cells viability, ATPlite luminescence, overnight; hits give low values; cells stimulated with P. aeruginosa culture filtrate | 360,000 tested, 0.36% active | activity change (cytotoxicity), % at 5 µM;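 active means corrected activity change at or below -50% at 5 µM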
# TRAIL sens C8 = viability loss with TRAIL in NB7+C8 cells, primary screen, TRAIL sensitizer project, cell-based, ATPlite luminescence; inhibition (viability loss, TRAIL sensitization), % at 10 µM; 360,000 tested, 1% active;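 active means compounds causing at least 50% loss of cell viability in the single-dose screen, relative to plate controls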
# HIF-2a block = HIF-2a reporter inhibitors, primary screen, luminescence, 786-0 RCC cells; AID 624352, 2012; 786-0 RCC cells HIF-2a reporter, luciferase luminescence, overnight; 360,000 tested, 0.72% active; inhibition, % at 18.8 µM;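 active means inhibition of the luminescence signal of 40% or more relative to plate controls, in a single-dose primary screen at 18.75 µM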
# Numbers without * were called inactive; . = not tested or not shown.
SMILES,CF NFkB block,PPC-1+TRAIL kill,Peg3 prom inh,KKLEB cytotox,TRAIL sens C8,HIF-2a block
O=C(Nc1nc2cc(Cl)ccc2s1)C1CCCN(S(=O)(=O)c2cccc3cccnc23)C1 (stereo not drawn),38.6,9.1,59.8*,-19.0,25.9,9.1
Oc1ccc(N=Nc2ccccc2)cc1,15.2,.,-354.2,-5.6,-1.7,-312.9
O=[N+]([O-])c1ccc(/C=N/Nc2ccnc3cc(Cl)ccc23)o1,-29.8,.,93.1*,2.0,42.9,-165.9
CC1CCN(c2ccc(NC(=O)c3ccc([N+](=O)[O-])o3)cc2)CC1,95.3*,.,105.9*,-98.2*,94.0*,52.9*
CCn1c(CN2CCOCC2)nnc1SCC(=O)Nc1ccc(C(C)=O)cc1,-18.0,.,-19.8,18.2,7.7,-8.4
CCOc1ccccc1CNC(=O)C1CCCN(c2nnc(C)c3c(C)n(-c4ccccc4)nc23)C1 (stereo not drawn),0.3,.,54.7*,3.0,2.2,11.3
CCN(C(=O)CSc1nccc(=O)[nH]1)c1cccc2ccccc12,-13.8,.,4.2,6.2,-1.9,3.4
Cc1sc(=NC(=O)c2ccco2)n(C)c1-c1ccc(F)cc1,-17.2,34.5,-303.4,2.4,59.6*,-219.9
CC(C)OC(=O)C1=C(N)N2C(=O)CSC2=C(C(=O)OC(C)C)C1,-1.9,10.8,52.3*,-5.3,-7.3,12.4
CCN(CC)S(=O)(=O)c1ccc(C(=O)OCC(=O)Nc2ccc(-c3nc4ccc(C)cc4s3)cc2)cc1,-1.0,27.6,-129.6,-18.0,74.9*,-135.8
COC1=C(Nc2ccccc2)C(=O)c2ccccc2C1=O,50.3*,22.7,-44.0,-6.6,7.9,-51.1
Cn1c(CCN2CCN(c3ccccn3)CC2)nc2cc(NC(=O)COc3ccc(Cl)cc3)ccc21,22.9,.,52.2*,-11.7,35.0,22.3
O=C1C2CC=CCC2C(=O)N1Cc1ccccc1 (stereo not drawn),2.4,14.3,5.2,-0.2,-4.6,13.9
O=C(NC(=S)N1CCN(c2ccc([N+](=O)[O-])cc2)CC1)c1ccccc1Cl,-11.9,20.3,9.7,-1.6,-1.7,17.5
COC(=O)c1ccc(OCC2c3cc(OC)c(OC)cc3CCN2C(C)=O)cc1 (stereo not drawn),28.0,-0.1,11.8,-16.9,-10.3,7.4
O=C(CCNC(=O)c1ccc([N+](=O)[O-])cc1)NCc1ccco1,8.4,.,12.5,4.9,-8.1,5.5
COc1ccc(-c2cnc3c(NC=O)cc(-c4ccccc4)cn23)cc1OC,45.9,.,23.1,-38.2,9.6,-22.4
CNc1ccc(Br)cc(C(=O)/C=C/c2cccc(OC)c2OC)c1=O,0.3,-0.2,7.0,-0.6,2.0,13.3
O=c1cc(-c2ccncc2)oc2c1ccc1ccccc12,-12.8,.,79.5*,-11.7,6.0,-12.9
COc1ccccc1CNc1nc(NCc2ccc(C(C)C)cc2)c2sccc2n1,28.9,.,95.3*,-15.2,34.6,7.7
C[C@H](CO)N1C[C@H](C)[C@@H](CN(C)C(=O)Nc2ccccc2)Oc2c(NC(=O)C3CCCCC3)cccc2C1=O,-1.0,.,9.4,1.0,1.6,10.7
CN(C)CCCNC(=O)c1ccc(Cl)c(S(=O)(=O)N2CCCCCC2)c1,1.2,.,90.6*,1.5,19.0,17.6
Cc1c(P(=S)(c2ccccc2)c2ccccc2)[n+]2ccccc2n1C/C=C/c1ccccc1,45.8,.,82.5*,-5.0,77.7*,-32.9
CC1CCc2nc(N)c(C#N)c(-c3cccnc3)c2C1 (stereo not drawn),69.0*,.,30.7,-5.3,16.7,12.8
COC(=O)c1sc(N2C(=O)c3oc4ccccc4c(=O)c3C2c2cccc(O)c2)nc1C (stereo not drawn),0.4,30.7,52.2*,-0.9,0.6,11.3
SMILES,CF NFkB block,PPC-1+TRAIL kill,Peg3 prom inh,KKLEB cytotox,TRAIL sens C8,HIF-2a block
CC(C)N(C(=O)CN1C(=O)NC(c2ccccc2)(c2ccccc2)C1=O)C(C)C,-11.4,.,-0.6,-0.9,-8.4,22.5
COc1ccc(S(=O)(=O)N2CCC(C(=O)NCC(=O)Nc3c(C)cccc3C)CC2)cc1OC,1.1,.,6.1,4.9,6.4,0.3
Cc1ccc(O)c(N/C=C/C(=O)c2ccc(F)cc2)c1,-21.7,.,-321.2,-2.1,60.2*,-348.4
CCN(CC)S(=O)(=O)c1cc(NC(=O)c2ccc(-n3cncn3)c([N+](=O)[O-])c2)ccc1C,10.1,.,4.8,-7.9,7.8,7.1
COc1c(Cl)cnn(-c2ccc(C)cc2)c1=O,-15.0,19.4,-18.8,2.3,7.7,-25.9
CC(C)CNC(=O)c1ccccc1C(=O)NC1(C(=O)NCC(C)C)CCCC1,-9.4,.,7.9,1.6,-7.8,7.3
O=C(OCC(=O)N1CCc2ccccc21)c1c2c(nc3ccccc13)CCCC2,6.1,20.9,-29.3,-6.7,31.7,-108.7
Cc1coc2c1C(=O)C(=O)c1c-2ccc2c1CCCC2(C)C,69.7*,-3.4,69.0*,-16.3,33.5,-44.9
O=c1c2c(nc3cc(-c4ccc(F)cc4)[nH]n13)CCCC2,-37.1,43.4,-86.5,15.9,53.3*,-10.0
COc1ccc(C(=O)/C(C#N)=N/Nc2cccc([N+](=O)[O-])c2)cc1,54.1*,18.8,29.0,-47.2,-7.3,-66.9
CC(C)(C)c1ccc(/C=N/N2C(=O)CSC2=S)cc1,-8.7,.,17.0,-1.6,-13.8,57.0*
N#CC(C#N)=NNc1ccc(S(=O)(=O)N2CCCCC2)cc1,71.0*,13.3,9.9,-16.6,2.9,9.7
COc1ccc(NC(=O)C(C2CC2)n2c(=O)c(-c3ccccc3)nc3ccccc32)cc1 (stereo not drawn),.,.,.,.,0.4,-7.1
COc1cc(C(=O)Nc2ccc(C)cn2)ccc1OCC(=O)N1CCOCC1,-30.5,.,-13.9,7.0,6.8,-45.9
COc1cc(NC(=O)COc2ccccc2[N+](=O)[O-])ccc1NC(=O)c1cccs1,29.6,14.3,56.9*,-8.8,13.9,-170.3
Cc1cc(-c2ccc(F)cc2)n2ncc(-c3ccccc3)c2n1,-14.6,.,-144.4,-23.0,64.3*,-50.4
CCc1nc(N2CCN(C(=O)CCl)CC2)c2c3c(sc2n1)CC(C)CC3 (stereo not drawn),8.9,.,15.4,-16.6,87.2*,-8.9
O=C(Cn1cnc2ccccc2c1=O)c1ccc(OC(F)F)cc1,-26.4,.,-115.2,7.4,10.6,-160.9
COc1cc([N+](=O)[O-])ccc1-c1ccc(/C=C2\C(=O)ON=C2c2ccccc2)o1,86.7*,.,103.4*,-24.9,-8.1,9.5
COc1cc(-c2noc(C)c2C#Cc2ccccn2)cc(OC)c1OC,11.1,.,-3.2,-7.0,10.1,-13.2
COn1c(SCc2ccccc2)nc2ccccc2c1=O,10.9,14.1,-3.2,-11.1,68.9*,-21.7

# Bioassay records: PubChem BioAssay, Sanford-Burnham Center for Chemical Genomics
